Only some compounds are listed: those with a hit (about 3.5% of all), similar ones and a draw of the others.
GPR151 activ = activators of human GPR151, primary screen, cell-based, PathHunter beta-arrestin, luminescence; hit rate 1% among 650,000; activation, % at 11.2 µM; PathHunter beta-arrestin GPR151 cells; in the data active means activation above about 4.9%
MITF primary = MITF inhibitors, primary screen, biochemical, AlphaScreen, human | Microphthalmia-associated transcription factor (Homo sapiens), O75030 | AlphaScreen MITF homodimerization, bead proximity signal | inhibition, % at 2.6 µM | hit rate 0.91% among 650,000 | AID 1259374, 2018; in the data active means inhibition above about 50%
Target sequence (O75030 whole entry, looked up): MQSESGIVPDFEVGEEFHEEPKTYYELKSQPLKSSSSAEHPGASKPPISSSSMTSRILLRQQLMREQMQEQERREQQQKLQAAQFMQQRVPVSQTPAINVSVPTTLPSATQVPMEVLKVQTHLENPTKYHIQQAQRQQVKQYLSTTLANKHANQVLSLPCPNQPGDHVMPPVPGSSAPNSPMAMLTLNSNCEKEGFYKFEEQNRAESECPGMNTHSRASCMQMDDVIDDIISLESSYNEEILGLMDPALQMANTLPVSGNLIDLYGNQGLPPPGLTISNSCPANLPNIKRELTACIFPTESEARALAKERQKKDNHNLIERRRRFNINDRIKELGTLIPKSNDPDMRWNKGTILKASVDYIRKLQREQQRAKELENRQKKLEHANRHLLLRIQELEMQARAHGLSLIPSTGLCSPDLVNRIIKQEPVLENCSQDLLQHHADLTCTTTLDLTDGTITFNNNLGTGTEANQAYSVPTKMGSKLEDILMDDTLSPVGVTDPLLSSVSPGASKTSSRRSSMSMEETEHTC
TEAD-YAP inh = TEAD-YAP interaction inhibition, primary screen, TEAD-YAP interaction inhibitor project, luminescence, HEK-TIYL cells | hit rate 1.4% among 640,000 | inhibition, % at 9.12 µM | TEAD-Gal4/YAP UAS-luciferase luminescence; in the data active means inhibition above about 32%
FBW7 activator = FBW7 E3 ligase activators, primary screen, biochemical, AlphaScreen, human; F-box/WD repeat-containing protein 7 (Homo sapiens), Q969H0; AlphaScreen FBW7–phospho-cyclin E peptide binding, activator screen; normalized activity (activation), % at 26.1 µM; hit rate 0.13% among 650,000; AID 1259310, 2017; in the data active means normalized activity above about 1.9%;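 further: purified mutant Fbw7 with reduced substrate affinity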
Hits are given with their value; i = inactive; nt = not tested or not shown.

SMILES | GPR151 activ | MITF primary | TEAD-YAP inh | FBW7 activator
CC(=O)NC(Cc1ccc(F)cc1)C(=O)NC1CCN(C(=O)Nc2ccc(C)cc2)CC1 (stereo not given) | i | i | i | i
Cc1ccc2nc(-c3ccc4ccccc4c3)cn2c1 | i | i | 94 | i
COc1ccc(/C=C2/SC(=O)N(CCCC(=O)Nc3cccc(O)c3)C2=O)cc1 | i | i | 66 | i
CCNC(=S)N1CCn2cccc2C1c1cc(OC)ccc1OC (stereo not given) | i | i | i | i
CCCCOc1ccc(C(=O)Nc2cccc(O)c2)cc1 | i | i | 81.8 | i
COCCCNC(=O)Cc1ccc(F)cc1 | i | i | i | i
Cc1ccc(-n2c(SCc3c(F)cccc3Cl)nc3ccsc3c2=O)cc1C | i | i | i | i
COc1ccc(/C=C(/C#N)C(=O)Nc2ccc(O)cc2)cc1 | i | i | i | i
CC(C)NCCCOc1ccc(Cl)cc1Br | i | i | 32.3 | i
CC1CCCC(C)N1CCNc1nc2ccccc2c2nc(-c3cccnc3)nn12 (stereo not given) | i | i | 81 | i
CC1CCN(Cn2cnc3c2c(=O)n(C)c(=O)n3C)CC1 | i | i | i | i
Cc1ccc(C(C)C)c(OCC(=O)N/N=C/c2ccc(O)cc2)c1 | i | i | 48 | i
Cc1sc(NC(=O)c2ccco2)c(C(c2cccnc2)N2CCC(Cc3ccccc3)CC2)c1C (stereo not given) | i | i | 35 | i
Cc1ccc(Nc2nc(-c3c(C)nc4ncccn34)cs2)cc1 | i | i | 60 | i
O=C(CC(NCc1ccccc1)C(=O)O)Nc1cccc(Cl)c1Cl (stereo not given) | i | i | i | i
c1ccc(C2CCC(N3CCN(C4CCCCC4)CC3)CC2)cc1 (stereo not given) | i | i | i | i
Cc1cccc(NC(=O)C2CCN(S(=O)(=O)c3ccc4c(c3)OCC(=O)N4)CC2)c1C | i | i | i | i
Cc1ccc(-c2cc(C(=O)NN)[nH]n2)c(C)c1 | i | i | 43 | i
O=C(NCCOc1ccccc1)c1cc(NCc2ccc3c(c2)OCO3)nc2ccccc12 | 6.1 | i | i | i
CC(=O)c1cccc(-c2nc(NCCCN3CCCC3=O)c3ncn(-c4ccsc4)c3n2)c1 | i | i | 58 | i
COc1ccccc1/C=C1\C(=O)ON=C1c1ccccc1 | i | 70.4 | i | i
Cc1noc(C)c1CC(=O)N1CCOc2ccc(C(O)c3ccccn3)cc2C1 (stereo not given) | i | i | i | i
CCc1ccc2c(c1)/C(=c1/sc3n(c1=O)CN(c1ccc(C(=O)O)cc1)CN=3)C(=O)N2 | i | i | i | i
O=C(NCCn1cc(SCC(=O)N2CCN(c3ccccc3)CC2)c2ccccc21)c1ccc(F)cc1 | i | i | i | i
CC(C(=O)N1CCC2(CC1)CC2C(=O)Nc1ccc(-n2cccn2)cc1)N1CCOCC1 (stereo not given) | i | i | i | i
SMILES | GPR151 activ | MITF primary | TEAD-YAP inh | FBW7 activator
CC[C@]1(O)CC2CN(CCc3c([nH]c4ccccc34)[C@@](C(=O)OC)(c3cc4c(cc3OC)N(C)[C@H]3[C@@](O)(C(=O)OC)[C@H](OC(C)=O)[C@]5(CC)C=CCN6CC[C@]43[C@@H]65)C2)C1 (stereo not given in full) | i | i | 59 | i
Cc1nc2ccccn2c1-c1csc(Nc2ccc(S(N)(=O)=O)cc2)n1 | i | i | i | i
O=C1CCCN1CCCNc1nc(Nc2cnccn2)nc2c1ncn2-c1ccccc1 | i | i | 46 | i
Nc1nc(NCc2cccnc2)nc2c1ncn2CCN1CCCC1=O | i | i | i | i
Cc1[nH]ncc1-c1ccc2cnc(Nc3ccc(-n4cnc(N5CCOCC5)n4)cc3)nc2c1 | i | i | 85.2 | i
CCCNc1nc(Nc2ccccc2)nc2c1ncn2-c1ccccc1 | i | i | i | i
Cc1nn(CC(=O)OC(C(=O)NC(N)=O)C(C)C)c(C)c1[N+](=O)[O-] (stereo not given) | i | i | i | i
COc1ccc(-c2nc(NCCO)c3ncn(C(C)C)c3n2)cc1 | i | i | i | i
COc1ccc(C(=O)Oc2c(CN3CCOCC3)cc(Cl)c3cccnc23)cc1OC | i | i | i | i
COc1ccccc1N1CCN(C(=O)C[n+]2ccccc2)CC1 | i | i | i | i
CC(=O)NC(C(=O)OCC(=O)N(c1ccccc1)c1ccccc1)C(C)C (stereo not given) | i | i | i | i
O=C(CCc1ccccc1)Nc1ccc2c(c1)C(=O)N(C1CCCCC1)C2=O | i | i | i | i
N[C@@H](Cc1ccccc1)c1nc2ccc(-c3ccncc3)cc2c(=O)[nH]1 | i | i | 61.0 | i
COC(CNc1cc(-c2ccccn2)nc(-c2ccccc2)n1)OC | i | i | i | i

Screening data as filed in PubChem.
